# According to the supplement of paper PMC10127200:
# Where a name gives a salt, the structure may show the parent alone.
# Experiments:
# Assay in all cases: Euclidean distance of Cell Painting phenotypic profile (signed KS, 77 features) to DMSO centroid (dimensionless distance); 5 or 10 uM (library dependent); higher = stronger phenotypic change vs DMSO (phenoactivity)
# Settings in all cases: 48 h
# 786-O = test system: 786-O
# How it was run: (§1)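 Phenoactivity is defined as the Euclidean distance from a compound profile to the median vehicle profile. Each profile comprised 77 Harmony features, scored as signed Kolmogorov-Smirnov statistics versus same-plate vehicle wells, then plate-position corrected, correlation-weighted and replicate-averaged at the top dose. Five cancer lines and one healthy fibroblast line were exposed to library compounds for 48 h at 10 or 5 uM (0.1% DMSO final).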
# A549 = test system: A549
# How it was run: as §1
# DU145 = test system: DU145
# How it was run: as §1
# FB = test system: FB
# How it was run: as §1
# HEPG2 = test system: HEPG2
# How it was run: as §1
# OVCAR4 = test system: OVCAR4
# How it was run: as §1
SMILES,Euclidean distance (786-O),Euclidean distance (A549),Euclidean distance (DU145),Euclidean distance (FB),Euclidean distance (HEPG2),Euclidean distance (OVCAR4)
CCCN[C@H]1CCc2nc(N)sc2C1 [Pramipexole dihydrochloride],0.969,0.801,1.16,1.09,0.46,1.16
O=c1cc(CO)occ1O [Kojic acid],1.24,0.713,0.837,0.833,0.625,1.14
C[C@@H](N)c1ccc(C(=O)Nc2ccnc3[nH]ccc23)cc1,1.87,3.06,3.16,3.73,2.26,2.05
CO[C@@H]1[C@H](OC(=O)/C=C/C=C/C=C/C=C/C(=O)O)CC[C@]2(CO2)[C@H]1[C@@]1(C)O[C@@H]1CC=C(C)C [Fumagillin],2.75,2.91,4.57,2.95,1.89,3.29
Nc1ncnc2c1ncn2[C@@H]1O[C@H](CO)[C@@H](O)[C@@H]1O [Vidarabine monohydrate],0.895,1.22,0.966,0.665,1.66,1.18
CC(=O)O[C@@]12CO[C@@H]1C[C@H](O)[C@@]1(C)C(=O)[C@H](O)C3=C(C)[C@@H](OC(=O)[C@H](O)[C@@H](NC(=O)OC(C)(C)C)c4ccccc4)C[C@@](O)([C@@H](OC(=O)c4ccccc4)[C@H]21)C3(C)C [Docetaxel Trihydrate],3.61,3.08,3.17,2.26,2.15,2.49
O=C(CCc1ccc(O)cc1)c1c(O)cc(O)cc1O[C@@H]1O[C@H](CO)[C@@H](O)[C@H](O)[C@H]1O [Phlorizin],0.911,1.18,0.673,0.849,1.02,0.783
CC(C)Nc1cccnc1N1CCN(C(=O)c2cc3cc(NS(C)(=O)=O)ccc3[nH]2)CC1 [Delavirdine (mesylate)],1.18,0.811,2.31,1.56,0.607,1.51
Cc1nc(Nc2ccc(F)cc2)nc(N2CCc3ccccc3C2C)c1C (configuration not stated) [Revaprazan Hydrochloride],1.38,1.19,1.06,1.28,1.21,1.13
CCCS(=O)(=O)N[C@H]1C[C@@H](N(C)c2ncnc3[nH]ccc23)C1,0.905,1.03,1.02,1.03,0.71,1.17
CC(S)C(=O)NCC(=O)O (configuration not stated) [Tiopronin],1.57,0.822,1.09,0.869,2.07,1.32
C[C@H]1[C@H](C)CC[C@]2(C(=O)O)CC[C@]3(C)C(=CC[C@@H]4[C@@]5(C)C[C@@H](O)[C@H](O)[C@@](C)(CO)[C@@H]5CC[C@]43C)[C@H]12 [Asiatic Acid],0.996,0.839,1.11,1.04,1.24,0.885
CC(C)Cc1ccc(C(C)C(=O)O)cc1 (configuration not stated) [Ibuprofen],0.948,0.452,0.996,0.827,0.86,0.689
Cc1ccnc2c1NC(=O)c1cccnc1N2C1CC1 [Nevirapine],1.2,0.789,0.803,0.827,1.93,0.872
CC(=O)Nc1ncc([N+](=O)[O-])s1 [Nithiamide],0.999,0.607,0.822,0.606,2.08,0.885
COc1ccccc1O [Guaiacol],0.884,0.854,0.891,1.19,0.511,1.43
O=c1cc(N2CCOCC2)oc2c(-c3cccc4c3sc3ccccc34)cccc12,3.24,2.66,2.15,3.31,2.73,1.93
C[C@H]1[C@H](C)CC[C@]2(C(=O)O[C@@H]3O[C@H](CO[C@@H]4O[C@H](CO)[C@@H](O[C@@H]5O[C@@H](C)[C@H](O)[C@@H](O)[C@H]5O)[C@H](O)[C@H]4O)[C@@H](O)[C@H](O)[C@H]3O)CC[C@]3(C)C(=CC[C@@H]4[C@@]5(C)C[C@@H](O)[C@H](O)[C@@](C)(CO)[C@@H]5[C@H](O)C[C@]43C)[C@H]12 [Madecassoside],0.76,0.636,0.932,1.03,0.483,1.28
O=C1c2cccc(O)c2C(=O)c2c(O)cccc21 [Danthron],1.02,0.914,1.19,0.924,0.868,1.12
O=C(O)c1ccc2nc(-c3cc(Cl)cc(Cl)c3)oc2c1 [Tafamidis],1.52,0.941,1.1,0.77,0.971,1.21
CC(C)CCCCC(=O)N[C@@H](CCN)C(=O)N[C@H](C(=O)N[C@@H](CCN)C(=O)N[C@H]1CCNC(=O)[C@H]([C@@H](C)O)NC(=O)[C@H](CCN)NC(=O)[C@H](CCN)NC(=O)[C@H](CC(C)C)NC(=O)[C@@H](Cc2ccccc2)NC(=O)[C@H](CCN)NC1=O)[C@@H](C)O [Polymyxin B sulphate],1.64,0.815,1.39,1.53,0.717,0.928
CCN(CC)C(=S)SSC(=S)N(CC)CC [Disulfiram],1.95,1.78,1.34,2.84,0.547,1.32
CC1(C)O[C@@H]2C[C@H]3[C@@H]4CCC5=CC(=O)CC[C@]5(C)[C@@]4(F)[C@@H](O)C[C@]3(C)[C@]2(C(=O)CCl)O1 [Halcinonide],1.46,2.25,2.18,2,0.493,1.78
OC[C@H]1O[C@@H](O[C@@H]2[C@@H](CO)OC(O)(CO)[C@H]2O)[C@H](O)[C@@H](O)[C@H]1O (mixture of isomers) [Lactulose],1.29,0.822,0.75,0.999,1.43,1.7
O=C(Cn1cnnn1)N[C@@H]1C(=O)N2C(C(=O)O)=C(CSc3nncs3)CS[C@H]12 [Ceftezole sodium],0.633,1.39,1.36,0.846,0.929,0.929
Oc1cc(O)c(Cl)cn1 [Gimeracil],0.868,1.07,1.6,1.25,2.06,1.53
Cc1c(-c2cnccn2)ssc1=S [Oltipraz],1.13,0.941,0.666,0.877,1.11,1.3
